Data as given in PubChem BioAssay (NCI).
This is part of a sample that, as a whole, favours compounds with a hit. Of some 83,000 tested, about 20% had one in any assay.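 Treatment: one concentration, 48 hours, 96-well format. Scoring: percent growth, with anything below 10 considered active.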 Activity calls are given as the source filed them.

What was measured:
Assay in all cases: NCI-60 one-dose screen, 48 h (100 = growth as untreated, 0 = no growth, -100 = all killed)
Conditions in all cases: 10 µM unless noted
SR leukemia = tested on: SR leukemia
RPMI-8226 leukemia = tested on: RPMI-8226 leukemia
OVCAR-8 ovarian = tested on: OVCAR-8 ovarian
OVCAR-5 ovarian = tested on: OVCAR-5 ovarian
OVCAR-4 ovarian = tested on: OVCAR-4 ovarian
SK-OV-3 ovarian = tested on: SK-OV-3 ovarian
IGROV1 ovarian = tested on: IGROV1 ovarian
OVCAR-3 ovarian = tested on: OVCAR-3 ovarian
HS 578T breast = tested on: HS 578T breast
NCI/ADR-RES ovarian = tested on: NCI/ADR-RES ovarian
T-47D breast = tested on: T-47D breast
BT-549 breast = tested on: BT-549 breast
MDA-MB-435 melanoma = tested on: MDA-MB-435 melanoma
SW-620 colon = tested on: SW-620 colon
MCF7 breast = tested on: MCF7 breast
HCT-116 colon = tested on: HCT-116 colon
HCC-2998 colon = tested on: HCC-2998 colon
KM12 colon = tested on: KM12 colon

Measured: growth

CN1C(=O)NC(c2ccc3c(c2)OCO3)C=C1c1ccccc1 (stereo not drawn)
inactive: SR leukemia 23.3% | RPMI-8226 leukemia 65.5% | OVCAR-8 ovarian 93.6% | OVCAR-5 ovarian 93.9% | OVCAR-4 ovarian 97.5% | SK-OV-3 ovarian 94.1% | IGROV1 ovarian 78.7% | OVCAR-3 ovarian 91.1% | HS 578T breast 101% | NCI/ADR-RES ovarian 98.8% | T-47D breast 78.6% | BT-549 breast 90% | MDA-MB-435 melanoma 97.5% | SW-620 colon 78.3% | MCF7 breast 49.9% | HCT-116 colon 78% | HCC-2998 colon 110% | KM12 colon 88.2%

CCCN1[C@@H]2CC[C@H]1/C(=C\c1ccc(OC)c(OC)c1)C(=O)/C2=C/c1ccc(OC)c(OC)c1
inactive: SR leukemia 26.8% | OVCAR-8 ovarian 35.5% | OVCAR-5 ovarian 78.2% | OVCAR-4 ovarian 46% | SK-OV-3 ovarian 66.2% | IGROV1 ovarian 56.8% | OVCAR-3 ovarian 56.9% | HS 578T breast 54.2% | NCI/ADR-RES ovarian 42% | T-47D breast 25.1% | BT-549 breast 51.8% | MDA-MB-435 melanoma 39.6% | SW-620 colon 43% | MCF7 breast 30.2% | HCT-116 colon 22.1% | HCC-2998 colon 86.7% | KM12 colon 54.6%
active: RPMI-8226 leukemia 9.06%

O=[N+]([O-])CC(c1ccccc1)c1c[nH]c2ccccc12 (stereo not drawn)
active: MDA-MB-435 melanoma -14.6%
inactive: SR leukemia 20.2% | RPMI-8226 leukemia 50.7% | OVCAR-8 ovarian 52.7% | OVCAR-5 ovarian 79.4% | OVCAR-4 ovarian 91.5% | SK-OV-3 ovarian 96.3% | IGROV1 ovarian 53.7% | OVCAR-3 ovarian 42.4% | HS 578T breast 64% | NCI/ADR-RES ovarian 26% | T-47D breast 45.1% | BT-549 breast 56.6% | SW-620 colon 27.9% | MCF7 breast 29.9% | HCT-116 colon 32.7% | HCC-2998 colon 77.2% | KM12 colon 43.6%

CCOC(=O)[C@@H](C)C[C@H](Cc1ccccc1)NC(=O)c1csc([C@@H](C[C@H](C(C)C)N(C)C(=O)[C@@H](NC(=O)[C@H]2C[C@H](O[Si](C)(C)C(C)(C)C)CCN2C)C(C)C)OC(C)=O)n1
inactive: OVCAR-4 ovarian 17.3% [9.25 µM] | IGROV1 ovarian 15.7% [9.25 µM] | T-47D breast 37% [9.25 µM] | SW-620 colon 11.8% [9.25 µM] | MCF7 breast 13% [9.25 µM]
active: SR leukemia -13.9% [9.25 µM] | RPMI-8226 leukemia -32.7% [9.25 µM] | OVCAR-8 ovarian -2.84% [9.25 µM] | OVCAR-5 ovarian 9.08% [9.25 µM] | SK-OV-3 ovarian -2.86% [9.25 µM] | OVCAR-3 ovarian 1.08% [9.25 µM] | HS 578T breast -17.7% [9.25 µM] | NCI/ADR-RES ovarian -3.17% [9.25 µM] | BT-549 breast -29.6% [9.25 µM] | MDA-MB-435 melanoma -57.5% [9.25 µM] | HCT-116 colon -25.9% [9.25 µM] | HCC-2998 colon -1.53% [9.25 µM] | KM12 colon 2.03% [9.25 µM]

C=C1C(=O)O[C@H]2[C@H]1CC/C(CNS(=O)(=O)c1cccc3ccccc13)=C\CC[C@@]1(C)O[C@@H]21
active: RPMI-8226 leukemia -16.5% | SW-620 colon -34.9% | HCT-116 colon -60.7%
inactive: SR leukemia 10.7% | OVCAR-8 ovarian 38.5% | OVCAR-5 ovarian 61.9% | OVCAR-4 ovarian 42.8% | SK-OV-3 ovarian 107% | IGROV1 ovarian 15.4% | OVCAR-3 ovarian 11.1% | HS 578T breast 60.9% | NCI/ADR-RES ovarian 74.3% | T-47D breast 24.5% | BT-549 breast 37.2% | MDA-MB-435 melanoma 38.1% | MCF7 breast 16.2% | HCC-2998 colon 71.5% | KM12 colon 85%

Cc1ccccc1NS(=O)(=O)c1cccc(C(=O)Nc2ccc(Br)cc2)c1
inactive: SR leukemia 45.2% [25 µM] | RPMI-8226 leukemia 33.6% [25 µM] | OVCAR-8 ovarian 40.5% [25 µM] | OVCAR-5 ovarian 76.7% [25 µM] | OVCAR-4 ovarian 36.5% [25 µM] | SK-OV-3 ovarian 46.3% [25 µM] | IGROV1 ovarian 40.5% [25 µM] | OVCAR-3 ovarian 47.3% [25 µM] | HS 578T breast 59.1% [25 µM] | NCI/ADR-RES ovarian 19.1% [25 µM] | T-47D breast 25.8% [25 µM] | BT-549 breast 31.2% [25 µM] | MDA-MB-435 melanoma 28.3% [25 µM] | SW-620 colon 58.8% [25 µM] | MCF7 breast 30% [25 µM] | HCT-116 colon 30.5% [25 µM] | HCC-2998 colon 67.3% [25 µM] | KM12 colon 37.1% [25 µM]

COc1ccc(/C=C/c2nc(Nc3ccc(S(=O)(=O)Nc4nc(C)cc(C)n4)cc3)c3ccccc3n2)cc1
inactive: SR leukemia 49.5% | RPMI-8226 leukemia 62.3% | OVCAR-8 ovarian 66.1% | OVCAR-5 ovarian 74.9% | OVCAR-4 ovarian 77.2% | SK-OV-3 ovarian 90.9% | IGROV1 ovarian 90.8% | OVCAR-3 ovarian 79.6% | HS 578T breast 83.1% | NCI/ADR-RES ovarian 73.1% | T-47D breast 49.1% | BT-549 breast 87.9% | MDA-MB-435 melanoma 60.6% | SW-620 colon 61.1% | MCF7 breast 42.2% | HCT-116 colon 66.4% | HCC-2998 colon 74.9% | KM12 colon 47.5%

CCOC(=O)CCN(CC(C)C)C(=S)Nc1ccccc1
inactive: SR leukemia 97.1% | RPMI-8226 leukemia 115% | OVCAR-8 ovarian 102% | OVCAR-5 ovarian 100% | OVCAR-4 ovarian 112% | SK-OV-3 ovarian 130% | IGROV1 ovarian 102% | OVCAR-3 ovarian 124% | HS 578T breast 117% | NCI/ADR-RES ovarian 105% | T-47D breast 105% | BT-549 breast 106% | MDA-MB-435 melanoma 102% | SW-620 colon 107% | MCF7 breast 98.8% | HCT-116 colon 95.9% | HCC-2998 colon 108% | KM12 colon 104%

c1ccc(-c2cn3c(ccc4ccccc43)n2)cc1
active: MDA-MB-435 melanoma -34.7%
inactive: SR leukemia 20.9% | RPMI-8226 leukemia 62.5% | OVCAR-8 ovarian 71.4% | OVCAR-5 ovarian 77.2% | OVCAR-4 ovarian 91.5% | SK-OV-3 ovarian 77.1% | IGROV1 ovarian 49.3% | OVCAR-3 ovarian 56.3% | HS 578T breast 67.8% | NCI/ADR-RES ovarian 35.7% | T-47D breast 66.5% | BT-549 breast 63.6% | SW-620 colon 22.8% | MCF7 breast 28.5% | HCT-116 colon 35% | HCC-2998 colon 75.5% | KM12 colon 23.4%

CCCCCN1C=C/C(=C\C(=O)N2CCCc3ccccc32)c2ccccc21
inactive: SR leukemia 61.6% | RPMI-8226 leukemia 43.9% | OVCAR-8 ovarian 89.3% | OVCAR-5 ovarian 99.8% | OVCAR-4 ovarian 75.2% | SK-OV-3 ovarian 95% | IGROV1 ovarian 77.9% | OVCAR-3 ovarian 84.5% | HS 578T breast 94.8% | NCI/ADR-RES ovarian 107% | T-47D breast 68.2% | BT-549 breast 79.7% | MDA-MB-435 melanoma 97% | SW-620 colon 88.8% | MCF7 breast 91% | HCT-116 colon 66.5% | HCC-2998 colon 102% | KM12 colon 90.4%

Cc1cccc(-c2cn3ccnc3c(-c3ccc4ncn(Cc5ccccc5)c4c3)n2)c1
inactive: SR leukemia 89% | RPMI-8226 leukemia 62.5% | OVCAR-8 ovarian 88.5% | OVCAR-5 ovarian 93.4% | OVCAR-4 ovarian 80.7% | SK-OV-3 ovarian 102% | IGROV1 ovarian 90.5% | OVCAR-3 ovarian 86% | HS 578T breast 91.5% | NCI/ADR-RES ovarian 87.9% | T-47D breast 13.9% | BT-549 breast 101% | MDA-MB-435 melanoma 99.1% | SW-620 colon 100% | MCF7 breast 77.8% | HCT-116 colon 63.3% | HCC-2998 colon 111% | KM12 colon 78%

O=C1Nc2cc(-c3ccc(NC(=O)C4CC4)cc3)ccc2/C1=C/c1ccc[nH]1
inactive: SR leukemia 44.8% | RPMI-8226 leukemia 93.6% | OVCAR-8 ovarian 110% | OVCAR-5 ovarian 98% | OVCAR-4 ovarian 73.4% | SK-OV-3 ovarian 105% | IGROV1 ovarian 99.2% | OVCAR-3 ovarian 110% | HS 578T breast 110% | NCI/ADR-RES ovarian 106% | T-47D breast 21.7% | BT-549 breast 104% | MDA-MB-435 melanoma 99.9% | SW-620 colon 113% | MCF7 breast 12.8% | HCT-116 colon 104% | HCC-2998 colon 111% | KM12 colon 39.8%

CCOC(=O)c1cc(C(=O)c2ccc(OC)c(OC)c2)n2c1ccc1ccccc12
inactive: SR leukemia 86.5% | RPMI-8226 leukemia 80% | OVCAR-8 ovarian 94.7% | OVCAR-5 ovarian 104% | OVCAR-4 ovarian 91.9% | SK-OV-3 ovarian 93% | IGROV1 ovarian 58.6% | OVCAR-3 ovarian 99.6% | HS 578T breast 93.8% | NCI/ADR-RES ovarian 91.5% | T-47D breast 85.3% | BT-549 breast 100% | MDA-MB-435 melanoma 89.5% | SW-620 colon 93.4% | MCF7 breast 80% | HCT-116 colon 88% | HCC-2998 colon 109% | KM12 colon 98.4%

O=C1c2ccc3c4c(ccc(c24)C(=O)N1CCCNCc1ccccc1)C(=O)N(CCCNCc1ccccc1)C3=O
active: SR leukemia -47.2% | RPMI-8226 leukemia -36.7% | OVCAR-8 ovarian -50.7% | OVCAR-5 ovarian -20.6% | OVCAR-4 ovarian -97.2% | SK-OV-3 ovarian -11.4% | IGROV1 ovarian -23.4% | OVCAR-3 ovarian -63.4% | HS 578T breast -32.3% | NCI/ADR-RES ovarian -26.5% | T-47D breast -29.9% | BT-549 breast -85.2% | MDA-MB-435 melanoma -54% | SW-620 colon -81.8% | MCF7 breast -83.8% | HCT-116 colon -44.9% | HCC-2998 colon -90.8% | KM12 colon -81.8%

COc1cc2c(=O)n(CCN(C)C)c3c4cc5c(cc4ccc3c2cc1OC)OCO5
active: SR leukemia 2.29% | RPMI-8226 leukemia -27.7% | OVCAR-5 ovarian -17.5% | OVCAR-4 ovarian 5.11% | SK-OV-3 ovarian -5.08% | IGROV1 ovarian -16% | OVCAR-3 ovarian -41.9% | HS 578T breast 9.24% | NCI/ADR-RES ovarian 2.87% | T-47D breast -20.5% | BT-549 breast 1.42% | MDA-MB-435 melanoma -65.4% | SW-620 colon -17.9% | MCF7 breast 7.27% | HCT-116 colon -7.98% | HCC-2998 colon -58.1% | KM12 colon -25.2%
inactive: OVCAR-8 ovarian 11.4%

CCOC(=O)c1cc(C(=O)c2ccc(OC)c(OC)c2)n2ccc(/C=C/c3cc[n+](CC(=O)c4ccc(OC)c(OC)c4)cc3)cc12
inactive: SR leukemia 92.2% | RPMI-8226 leukemia 81.4% | OVCAR-8 ovarian 95.5% | OVCAR-5 ovarian 99.9% | OVCAR-4 ovarian 90.9% | SK-OV-3 ovarian 102% | IGROV1 ovarian 88.6% | OVCAR-3 ovarian 102% | HS 578T breast 102% | NCI/ADR-RES ovarian 98.6% | T-47D breast 89.9% | BT-549 breast 96.6% | MDA-MB-435 melanoma 99.4% | SW-620 colon 96.7% | MCF7 breast 91.1% | HCT-116 colon 89.7% | HCC-2998 colon 98.8% | KM12 colon 100%
